Test results: PubChem BioAssay (NCATS)
Inconclusive results are not listed. The source made the active and inactive calls. Unless noted, calls follow the shape of the full dose curve.

Key:
[1] = target: Estrogen receptor (Homo sapiens) (UniProt P03372); assay: qHTS assay for small molecule antagonists of estrogen receptor alpha signaling (AID 588513; active = well fitted curve in the direction sought with a large enough effect in the signal ratio, with a control signal flat, not every such curve was filed as active; the % refers to the signal ratio; also: % is scaled to controls: 0 for no effect and ±100 for the full control effect)
In short: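 Cells were plated at 5000/well and incubated 4 h at 37 C. Compounds were added as 1:2 dilution series, duplicates. 17-beta-estradiol (0.5nM final) was added for 18 h before CCF4 detection.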

[2] = target: Estrogen receptor (Homo sapiens) (UniProt P03372); assay: qHTS assay for small molecule agonists of estrogen receptor alpha signaling (AID 588514);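 also: 0% = vehicle only and 100% = reference agonist; nearly all actives have a fitted effect of over 70% in size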
In short: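 Reporter-gene assay. […] controls beta-lactamase in HEK 293 GripTite cells; after 18 hrs with compound, CCF4 substrate is added for 2 hrs and fluorescence is read.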

[3] = qHTS assay for small molecule antagonists of peroxisome proliferator-activated receptor delta signaling (AID 588535); settings: HEK293T PPARd-UAS-bla, beta-lactamase FRET ratio, 18 h; 460 nm channel;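 also: cells co-treated with a PPAR-delta agonist as stimulator during compound exposure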
In short: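 Cells were seeded at 4000 per well in assay medium containing 2% charcoal/dextran FBS and held 5 hrs at 37 C. Compounds were then added for 18 hrs. CCF4 substrate was applied for 2 hrs at room temperature before fluorescence reading.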

[4] = target: Vitamin D3 receptor (Homo sapiens) (UniProt P11473); assay: qHTS assay for small molecule antagonists of vitamin D receptor signaling (AID 588541);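 also: receptor activated by calcitriol during compound treatment; series mostly up to about 77 µM; % is scaled to controls: 0 for no effect and ±100 for the full control effect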
In short: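 VDR-UAS-bla HEK293T cells in 2% charcoal-stripped FBS were stimulated with 1-alpha,25-dihydroxyvitamin D3 (3 nM final) plus compound for 16 h at 37 C. The beta-lactamase CCF4 readout was normalized to 50 nM agonist and DMSO, and Hill fits gave IC50.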

[5] = target: Vitamin D3 receptor (Homo sapiens) (UniProt P11473); assay: qHTS assay for small molecule agonists of vitamin D receptor signaling (AID 588543);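 also: 0% = DMSO basal and 100% = reference agonist control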
In short: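 qHTS in agonist mode: compound titrations stimulate a VDR-driven β-lactamase reporter in HEK293T cells over 16 h at 37 °C. Response normalized to 50 nM 1α,25-dihydroxyvitamin D3 = 100%, DMSO = 0%; Hill fitting gives EC50 and maximal response.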

[6] = qHTS assay for small molecule agonists of retinoid X receptor alpha signaling (AID 588544); settings: HEK293T RXRa-UAS-bla, beta-lactamase reporter, 18 h; 530 nm emission;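 as to activation: 0% = DMSO basal wells and 100% = reference agonist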
[7] = target: Retinoic acid receptor RXR-alpha (Homo sapiens) (UniProt P19793); assay: as above
[8] = qHTS assay for small molecule antagonists of retinoid X receptor alpha signaling (AID 588546; active = well fitted inhibition curve with a large enough effect in the signal ratio, with a control signal flat, not every such curve was filed as active; the % refers to the signal ratio;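 also: cells stimulated with 9-cis-retinoic acid as agonist; % is scaled to controls: 0 for no effect and ±100 for the full control effect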); settings: HEK293T RXRa-UAS-bla, beta-lactamase ratio, antagonist mode; measured here: W530 green channel, cytotoxicity proxy
In short: (§1)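 Beta-lactamase reporter inhibition, read as CCF4 fluorescence ratio (ex 405, em 460/530 nm) after 2 h at RT. HEK293T UAS-bla cells, 2500/well, were stimulated with 9-cis-RA at 500 or 100 nM final alongside test compound for 18 h at 37 C.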

[9] = target: Retinoic acid receptor RXR-alpha (Homo sapiens) (UniProt P19793); assay: as above; settings: HEK293T RXRa-UAS-bla, beta-lactamase ratio, antagonist mode
In short: as §1

[10] = qHTS assay for small molecule activators of the p53 signaling pathway (AID 651743; active = well fitted activation curve with a large enough effect in the signal ratio, not every such curve was filed as active; the % refers to the signal ratio; also: series mostly up to about 92 µM; % of control where 0% means no effect); settings: HCT-116 p53RE-bla, beta-lactamase FRET ratio, 16 h; activation: stronger effect = higher value
In short: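 HCT-116 p53RE-bla, 4,000 cells/well; 5 h settle; cpd/DMSO 16 h, 37 C; LiveBLAzer B/G 2 h RT; fluorescence intensity.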

[11] = qHTS assay for environmental chemicals that activate the Aryl hydrocarbon Receptor (AhR) signaling pathway (AID 651777; active = well fitted curve in the direction sought with a large enough effect; an effect the other way counts as inactive or inconclusive; also: % of control where 0% means no effect; nearly all actives have a fitted effect of over 15% in size); settings: 1A2-DRE human hepatoma cells, luciferase, 24 h; activation: stronger effect = higher value
In short: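 1A2-DRE human hepatoma reporter line; 1,200 cells/well; cmpd or DMSO 24 h, 37 C/5% CO2; One-Glo 30 min RT; luciferase lum.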

[12] = target: Peroxisome proliferator-activated receptor alpha (Homo sapiens) (UniProt Q07869); assay: qHTS assay for small molecule agonists of the peroxisome proliferator-activated receptor alpha (PPARalpha) signaling pathway (AID 651778; active = well fitted curve in the direction sought with a large enough effect; an effect the other way counts as inactive or inconclusive; also: % of control where 0% means no effect); settings: PathHunter PPARalpha complementation, chemiluminescence, 6 h; max response: stronger effect = higher value
In short: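 Enzyme-fragment complementation assay in which ligand-bound PPARalpha translocates and forms an active enzyme that generates chemiluminescence. Cells were plated overnight, exposed to compound for 6 hr at 37 C, and then given detection reagent for 60 min at room temperature.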

[13] = qHTS assay for small molecule agonists of the antioxidant response element (ARE) signaling pathway measured by Nrf2-dependant transcriptional activity - cell viability counter screen (AID 720653; active = well fitted curve in the direction sought with a large enough effect in the repeat runs; an effect the other way counts as inactive or inconclusive; also: % is scaled to controls: 0 for no effect and ±100 for the full control effect); settings: ARE-bla HepG2 viability, CellTiter-Glo ATP luminescence, 16 h; max response: stronger effect = lower value
In short: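 ARE-bla HepG2 cells treated with compounds for 16 h at 37C; this counter screen measures viability as intracellular ATP by CellTiter-Glo luminescence after 30 min at room temperature.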

[14] = qHTS assay for cell viability of HEK293 cells (AID 743288; active = well fitted curve in the direction sought with a large enough effect; an effect the other way counts as inactive or inconclusive; also: % is scaled to controls: 0 for no effect and ±100 for the full control effect; nearly all actives have a fitted effect of over 50% in size); settings: ATP luminescence (CellTiter-Glo), 18 h; max response: stronger effect = lower value
In short: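 The Tox21 protocol used parental HEK293 cells treated for 18 h at 37 C with compounds delivered by pintool; ATP-coupled luminescence after 30 min at room temperature gave viability.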

[15] = qHTS assay for cell viability of the p53RE-bla HCT-116 cell line (AID 743292; active = well fitted curve in the direction sought with a large enough effect; an effect the other way counts as inactive or inconclusive; also: % is scaled to controls: 0 for no effect and ±100 for the full control effect; nearly all actives have a fitted effect of over 55% in size)
In short: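 HCT-116 p53RE-bla cells seeded 4,000/well; 5 h at 37 C; compound (DMSO) added; 16 h at 37 C; CellTiter-Glo added, 30 min RT; luminescence read.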

[16] = target: Nuclear receptor subfamily 1 group I member 2 (Rattus norvegicus) (UniProt Q9R1A7); assay: qHTS assay for small molecule activators of the rat pregnane X receptor (rPXR) signaling pathway (AID 651751; call rule not given here; also: 0% is about no effect); settings: rPXR reporter cells, luciferase (One-Glo), 24 h
[17] = qHTS assay for small molecule activators of the human pregnane X receptor (PXR) signaling pathway (AID 720659; call rule not given here; also: 0% is about no effect)
[18] = target: Thyroid hormone receptor beta (Homo sapiens) (UniProt P10828); assay: qHTS assay for small molecule agonists of thyroid hormone receptor beta signaling (AID 588545)
In short: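 Agonist-mode beta-lactamase reporter assay, HEK 293 cells, 2% charcoal/dextran FBS; cells plated 4 hrs, compound 18 hrs at 37 C, CCF4 2 hrs RT. Normalized to 10 nM T3 (100%) and DMSO (0%); Hill fit gives EC50, efficacy.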

[19] = target: Thyroid hormone receptor beta (Homo sapiens) (UniProt P10828); assay: qHTS assay for small molecule antagonists of thyroid hormone receptor beta signaling (AID 588547; active = well fitted inhibition curve with a large enough effect in the signal ratio, with a control signal flat, not every such curve was filed as active; the % refers to the signal ratio); settings: TR-UAS-bla HEK293, beta-lactamase ratio, antagonist mode, 18 h
In short: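 TR-UAS-bla GripTite HEK293 cells in 2% charcoal/dextran FBS medium; compounds 0.59 nM to 92 uM with T3 at 0.4nM final, 18 h at 37 C. Beta-lactamase read by CCF4 fluorescence (460/530 nm); Hill fits gave IC50 and efficacy.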

[20] = qHTS assay for small molecule agonists of the antioxidant response element (ARE) signaling pathway measured by Nrf2-dependant transcriptional activity (AID 720636; active = well fitted curve in the direction sought with a large enough effect in the repeat runs; an effect the other way counts as inactive or inconclusive;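 also: HepG2 cells with an ARE-driven luciferase reporter; % of control where 0% means no effect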)
In short: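 Cells: ARE-luc HepG2 with Nrf2-responsive luciferase. Medium contained 1% dialyzed FBS. Compound exposure lasted 16 hr at 37 C and 5% CO2, followed by ONE-Glo luciferase detection.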

Retinoic acid receptor RXR-alpha (Homo sapiens), sequence (P19793 whole entry, looked up): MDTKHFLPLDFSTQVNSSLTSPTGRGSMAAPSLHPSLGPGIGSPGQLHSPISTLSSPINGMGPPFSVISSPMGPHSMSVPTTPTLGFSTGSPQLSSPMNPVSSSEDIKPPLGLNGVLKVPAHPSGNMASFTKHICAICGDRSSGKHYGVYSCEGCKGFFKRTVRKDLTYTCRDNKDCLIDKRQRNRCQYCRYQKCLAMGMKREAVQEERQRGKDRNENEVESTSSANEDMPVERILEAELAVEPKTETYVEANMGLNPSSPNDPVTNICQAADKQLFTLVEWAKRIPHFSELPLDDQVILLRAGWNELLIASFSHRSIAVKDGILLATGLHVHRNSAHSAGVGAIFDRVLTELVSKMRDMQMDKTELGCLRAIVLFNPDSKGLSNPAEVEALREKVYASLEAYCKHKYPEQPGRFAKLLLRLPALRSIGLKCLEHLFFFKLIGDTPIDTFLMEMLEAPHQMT
Estrogen receptor (Homo sapiens), sequence (P03372 whole entry, looked up): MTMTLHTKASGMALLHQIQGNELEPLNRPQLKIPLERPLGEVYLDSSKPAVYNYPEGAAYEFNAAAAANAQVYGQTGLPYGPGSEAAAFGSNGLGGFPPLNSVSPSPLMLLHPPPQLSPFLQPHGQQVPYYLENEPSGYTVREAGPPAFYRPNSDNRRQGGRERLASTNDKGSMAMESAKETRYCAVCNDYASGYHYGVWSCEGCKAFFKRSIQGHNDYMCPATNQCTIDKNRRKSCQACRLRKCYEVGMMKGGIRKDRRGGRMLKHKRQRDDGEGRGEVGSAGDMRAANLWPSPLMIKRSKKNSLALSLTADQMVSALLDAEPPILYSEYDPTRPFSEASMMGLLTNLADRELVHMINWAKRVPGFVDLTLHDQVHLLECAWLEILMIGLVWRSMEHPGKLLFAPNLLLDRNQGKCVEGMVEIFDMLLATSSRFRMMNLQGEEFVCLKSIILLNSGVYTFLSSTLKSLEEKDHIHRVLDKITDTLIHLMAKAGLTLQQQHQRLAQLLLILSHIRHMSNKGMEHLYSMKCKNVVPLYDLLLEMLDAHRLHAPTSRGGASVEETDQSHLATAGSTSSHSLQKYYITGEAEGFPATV
Thyroid hormone receptor beta (Homo sapiens), sequence (P10828 whole entry, looked up): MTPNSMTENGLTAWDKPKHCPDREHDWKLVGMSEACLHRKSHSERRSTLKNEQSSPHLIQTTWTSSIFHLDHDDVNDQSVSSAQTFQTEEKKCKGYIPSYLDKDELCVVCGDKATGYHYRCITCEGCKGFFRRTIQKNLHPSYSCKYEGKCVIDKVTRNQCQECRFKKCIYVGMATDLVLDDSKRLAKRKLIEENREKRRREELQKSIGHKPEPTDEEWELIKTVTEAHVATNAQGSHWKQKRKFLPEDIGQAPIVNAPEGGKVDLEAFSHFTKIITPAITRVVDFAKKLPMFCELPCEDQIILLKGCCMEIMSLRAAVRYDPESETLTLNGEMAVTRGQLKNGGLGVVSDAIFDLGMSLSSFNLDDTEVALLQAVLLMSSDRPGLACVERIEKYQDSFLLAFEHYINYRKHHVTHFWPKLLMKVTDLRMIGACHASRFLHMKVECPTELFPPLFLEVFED
Nuclear receptor subfamily 1 group I member 2 (Rattus norvegicus), sequence (Q9R1A7 whole entry, looked up): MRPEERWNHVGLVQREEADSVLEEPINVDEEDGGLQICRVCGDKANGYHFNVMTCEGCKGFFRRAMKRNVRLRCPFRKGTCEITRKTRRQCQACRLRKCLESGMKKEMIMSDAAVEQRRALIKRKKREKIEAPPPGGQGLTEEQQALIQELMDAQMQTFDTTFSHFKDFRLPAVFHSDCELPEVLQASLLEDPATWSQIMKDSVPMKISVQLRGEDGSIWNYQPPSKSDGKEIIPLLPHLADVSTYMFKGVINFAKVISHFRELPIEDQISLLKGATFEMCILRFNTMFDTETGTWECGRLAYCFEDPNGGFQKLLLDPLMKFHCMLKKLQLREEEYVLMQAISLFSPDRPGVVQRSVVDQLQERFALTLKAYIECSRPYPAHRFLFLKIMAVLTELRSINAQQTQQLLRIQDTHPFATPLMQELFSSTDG
Peroxisome proliferator-activated receptor alpha (Homo sapiens), sequence (Q07869 whole entry, looked up, the tested form may be a part): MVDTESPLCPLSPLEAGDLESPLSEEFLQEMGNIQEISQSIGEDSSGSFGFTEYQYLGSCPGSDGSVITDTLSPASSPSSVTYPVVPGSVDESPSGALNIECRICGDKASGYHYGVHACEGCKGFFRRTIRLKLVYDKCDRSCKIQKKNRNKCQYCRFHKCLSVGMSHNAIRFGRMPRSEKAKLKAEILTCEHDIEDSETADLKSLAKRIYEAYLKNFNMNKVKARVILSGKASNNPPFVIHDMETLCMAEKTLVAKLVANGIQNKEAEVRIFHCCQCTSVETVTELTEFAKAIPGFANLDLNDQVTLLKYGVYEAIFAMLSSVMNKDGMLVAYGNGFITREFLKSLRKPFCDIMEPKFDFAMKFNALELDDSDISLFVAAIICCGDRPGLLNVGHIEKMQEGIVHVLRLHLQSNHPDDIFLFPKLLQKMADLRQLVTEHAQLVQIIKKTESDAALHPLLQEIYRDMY
Vitamin D3 receptor (Homo sapiens), sequence (P11473 whole entry, looked up): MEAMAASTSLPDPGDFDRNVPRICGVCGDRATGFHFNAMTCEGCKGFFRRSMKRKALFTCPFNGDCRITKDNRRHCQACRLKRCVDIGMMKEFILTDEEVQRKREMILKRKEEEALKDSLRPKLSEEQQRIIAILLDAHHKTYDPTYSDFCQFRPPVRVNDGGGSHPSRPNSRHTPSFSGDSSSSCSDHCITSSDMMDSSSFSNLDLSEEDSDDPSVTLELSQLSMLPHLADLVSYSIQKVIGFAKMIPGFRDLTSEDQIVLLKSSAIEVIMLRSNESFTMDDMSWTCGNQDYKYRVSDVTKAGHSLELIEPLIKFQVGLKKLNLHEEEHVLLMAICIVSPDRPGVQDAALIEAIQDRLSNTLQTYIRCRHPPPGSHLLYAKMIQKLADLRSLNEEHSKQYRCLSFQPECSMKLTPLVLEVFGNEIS

Row | Compound | Potency [1] | Potency [2] | max response [3] | Potency [4] | outcome [5] | max response [6] | Potency [7] | max response [8] | max response [9] | activation [10] | activation [11] | max response [12] | max response [13] | max response [14] | Potency [15] | max response [16] | outcome [17] | Potency [18] | activity change % (negative = inhibition) [19] | Potency [20]
1 | CCCCCCCCCCCCCO | inactive | inactive | 18.2% | inactive | inactive | -5.38% | inactive | -5.73% | 3.57% (inactive) | -3% (inactive) | 0.322% (inactive) | 1.19% (inactive) | -9.94% (inactive) | -5.94% (inactive) | inactive | 1.91% (inactive) | inactive |  |  | 
2 | C/C(=C\C(C)CC(C)CC(C)C)C1CC(=O)OC1=O (stereo not given) | inactive | inactive | 29.8% | inactive | inactive | 7.08% | inactive | -6.65% | 4.94% (inactive) | -3.07% (inactive) | 1.33% (inactive) | -0.902% (inactive) | -17.9% (inactive) | -7.26% (inactive) | inactive | 3.67% (inactive) | inactive | inactive | 0.311% (inactive) | inactive
3 | O=[N+]([O-])c1ccc2c(c1)Cc1ccccc1-2 | inactive | inactive | 11.1% |  |  | -11.5% | inactive | -2.02% | -11.9% (inactive) | 4.31% (inactive) | 0.842% (inactive) | -0.719% (inactive) | -13.8% (inactive) | -16.4% (inactive) | inactive | 5.85% (inactive) | inactive | inactive | -0.921% (inactive) | 
4 | COC(=O)c1ccccc1C(=O)O | inactive | inactive | 47.6% | inactive | inactive | -12.1% | inactive | -4.92% | -10.2% (inactive) | -3.42% (inactive) | 0.0502% (inactive) |  | -2.33% (inactive) | -13.6% (inactive) | inactive | 2.64% (inactive) | inactive | inactive | -12.2% (inactive) | inactive
5 | O=S(=O)(O)c1ccc(N=Nc2c(O)ccc3cc(S(=O)(=O)O)ccc23)cc1 | inactive | inactive | -5.34% |  | inactive | -4.64% | inactive | -15.1% | -6.14% (inactive) |  | -1.77% (inactive) |  | -22.3% (inactive) | -13.8% (inactive) | inactive | -7.92% (inactive) | inactive | inactive | -13.9% (inactive) | inactive
